# Legend:
# Assay in all cases: DAPPL (digital affinity profiling via proximity ligation, sequencing); 10 mM Tris-HCl pH 7.5, 50 mM NaCl, 1 mM DTT, 4% glycerol, room temperature, 30 min; GST-TFs on glutathione beads, 16-mer random dsDNA library, 0.1% formaldehyde crosslink after washing; high values mean tight binding
# Settings in all cases: protein: recombinant; tags: N-terminal GST; dsDNA, one strand shown
# FLI1 = biological target: T1, FLI1 (Homo sapiens, UniProt Q01543 1-452)
# T1 sequence: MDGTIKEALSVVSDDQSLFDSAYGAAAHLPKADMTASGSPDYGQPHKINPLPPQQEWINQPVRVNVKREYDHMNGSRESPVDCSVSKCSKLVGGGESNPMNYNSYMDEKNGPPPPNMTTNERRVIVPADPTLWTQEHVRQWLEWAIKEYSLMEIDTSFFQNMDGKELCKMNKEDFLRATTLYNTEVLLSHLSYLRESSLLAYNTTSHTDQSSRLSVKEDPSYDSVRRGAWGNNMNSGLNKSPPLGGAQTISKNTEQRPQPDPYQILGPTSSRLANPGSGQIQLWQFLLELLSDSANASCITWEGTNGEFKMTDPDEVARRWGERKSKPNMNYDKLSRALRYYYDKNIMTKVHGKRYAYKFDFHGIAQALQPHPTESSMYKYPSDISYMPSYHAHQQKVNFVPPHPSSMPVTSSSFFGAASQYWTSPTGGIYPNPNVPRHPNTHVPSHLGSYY
# Summary of the method: (§1)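 Human transcription factors carrying a GST fusion were produced in yeast, bound to glutathione beads, tagged with DNA barcodes and pooled together with a tag-only sample. Each pool was held with 200 nmole of a random double-stranded 16-mer DNA library in Tris/NaCl/DTT/glycerol buffer for 30 min at room temperature, then washed, crosslinked in 0.1% formaldehyde, proximity-ligated with BsaI/T4 ligase (1 h, 37 °C), PCR-amplified and sequenced on an Illumina NextSeq500. Binding signal is the read frequency of each hexamer for a given factor divided by its frequency in the tag-only sample.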
# ELK1 = biological target: T2, ELK1 (Homo sapiens, UniProt P19419 1-428)
# T2 sequence: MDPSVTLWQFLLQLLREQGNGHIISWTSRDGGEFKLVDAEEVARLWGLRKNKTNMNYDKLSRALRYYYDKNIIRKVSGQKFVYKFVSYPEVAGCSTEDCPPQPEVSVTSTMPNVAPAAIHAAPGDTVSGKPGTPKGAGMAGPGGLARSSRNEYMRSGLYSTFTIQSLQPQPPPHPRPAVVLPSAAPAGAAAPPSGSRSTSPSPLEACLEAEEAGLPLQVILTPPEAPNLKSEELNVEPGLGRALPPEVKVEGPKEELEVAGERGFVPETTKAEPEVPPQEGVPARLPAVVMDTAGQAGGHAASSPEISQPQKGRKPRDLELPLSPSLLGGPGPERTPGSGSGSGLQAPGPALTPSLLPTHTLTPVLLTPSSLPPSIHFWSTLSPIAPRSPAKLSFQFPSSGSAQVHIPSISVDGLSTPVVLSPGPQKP
# Summary of the method: as §1
# GABPA = biological target: T3, GABPA (Homo sapiens, UniProt Q06546 1-454)
# T3 sequence: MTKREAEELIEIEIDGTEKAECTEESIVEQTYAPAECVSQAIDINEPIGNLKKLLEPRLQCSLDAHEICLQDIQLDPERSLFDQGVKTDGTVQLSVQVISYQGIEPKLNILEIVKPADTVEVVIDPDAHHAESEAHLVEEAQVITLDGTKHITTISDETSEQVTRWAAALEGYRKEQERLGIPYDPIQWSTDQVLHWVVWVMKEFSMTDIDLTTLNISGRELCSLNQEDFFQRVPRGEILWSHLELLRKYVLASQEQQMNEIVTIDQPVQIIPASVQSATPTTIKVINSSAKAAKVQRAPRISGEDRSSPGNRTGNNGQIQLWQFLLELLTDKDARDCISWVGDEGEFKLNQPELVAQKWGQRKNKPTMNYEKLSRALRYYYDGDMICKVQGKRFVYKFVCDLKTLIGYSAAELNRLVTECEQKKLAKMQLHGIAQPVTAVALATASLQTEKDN
# Summary of the method: as §1
# ERG = biological target: T4, ERG (Homo sapiens, UniProt P11308 1-479)
# T4 sequence: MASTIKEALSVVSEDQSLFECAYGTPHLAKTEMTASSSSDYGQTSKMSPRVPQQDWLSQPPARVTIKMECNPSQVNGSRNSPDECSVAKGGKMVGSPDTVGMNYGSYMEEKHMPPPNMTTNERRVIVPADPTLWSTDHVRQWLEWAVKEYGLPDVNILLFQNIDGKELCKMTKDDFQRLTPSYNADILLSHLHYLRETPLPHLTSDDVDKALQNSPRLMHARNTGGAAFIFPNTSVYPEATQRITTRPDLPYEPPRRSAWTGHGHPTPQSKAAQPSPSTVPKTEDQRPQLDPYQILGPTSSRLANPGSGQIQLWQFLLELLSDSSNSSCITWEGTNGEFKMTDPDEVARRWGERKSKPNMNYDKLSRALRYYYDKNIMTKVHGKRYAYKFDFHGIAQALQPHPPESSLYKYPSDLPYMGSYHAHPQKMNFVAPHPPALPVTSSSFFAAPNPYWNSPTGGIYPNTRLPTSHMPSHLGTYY
# Summary of the method: as §1
# ELF1 = ELF1 (Homo sapiens, UniProt P32519 1-619)
# Sequence of ELF1 (P32519 whole entry): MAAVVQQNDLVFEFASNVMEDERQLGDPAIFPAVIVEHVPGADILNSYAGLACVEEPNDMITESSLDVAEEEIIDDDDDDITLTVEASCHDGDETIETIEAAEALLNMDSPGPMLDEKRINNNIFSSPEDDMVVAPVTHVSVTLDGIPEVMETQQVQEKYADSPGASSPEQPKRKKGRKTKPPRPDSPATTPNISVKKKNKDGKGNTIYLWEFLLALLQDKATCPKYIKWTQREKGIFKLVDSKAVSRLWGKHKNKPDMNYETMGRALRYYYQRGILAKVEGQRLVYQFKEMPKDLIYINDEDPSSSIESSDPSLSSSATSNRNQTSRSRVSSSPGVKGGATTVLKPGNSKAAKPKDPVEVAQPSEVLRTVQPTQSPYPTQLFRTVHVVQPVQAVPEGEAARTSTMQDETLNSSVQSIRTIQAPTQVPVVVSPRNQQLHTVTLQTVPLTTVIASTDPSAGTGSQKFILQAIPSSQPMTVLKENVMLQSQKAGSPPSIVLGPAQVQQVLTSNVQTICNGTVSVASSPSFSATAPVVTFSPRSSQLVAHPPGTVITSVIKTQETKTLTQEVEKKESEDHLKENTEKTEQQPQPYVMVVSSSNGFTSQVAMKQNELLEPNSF
# Summary of the method: as §1
# EHF = biological target: T5, EHF (Homo sapiens, UniProt Q9NZC4 1-300)
# T5 sequence: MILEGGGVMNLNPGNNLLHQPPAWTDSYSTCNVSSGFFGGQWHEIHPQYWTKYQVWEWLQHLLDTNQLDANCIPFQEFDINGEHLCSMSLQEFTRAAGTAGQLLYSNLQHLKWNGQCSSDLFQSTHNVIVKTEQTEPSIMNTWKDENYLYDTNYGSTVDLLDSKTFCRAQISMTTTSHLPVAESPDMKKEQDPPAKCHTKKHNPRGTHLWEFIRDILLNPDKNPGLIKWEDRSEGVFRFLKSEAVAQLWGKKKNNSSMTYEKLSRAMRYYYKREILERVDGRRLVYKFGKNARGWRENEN
# Summary of the method: as §1
# SPI1 = SPI1 (Homo sapiens, UniProt P17947 1-270)
# Summary of the method: as §1
# SPIB = SPIB (Homo sapiens, UniProt Q01892 1-262)
# Sequence of SPIB (Q01892 whole entry): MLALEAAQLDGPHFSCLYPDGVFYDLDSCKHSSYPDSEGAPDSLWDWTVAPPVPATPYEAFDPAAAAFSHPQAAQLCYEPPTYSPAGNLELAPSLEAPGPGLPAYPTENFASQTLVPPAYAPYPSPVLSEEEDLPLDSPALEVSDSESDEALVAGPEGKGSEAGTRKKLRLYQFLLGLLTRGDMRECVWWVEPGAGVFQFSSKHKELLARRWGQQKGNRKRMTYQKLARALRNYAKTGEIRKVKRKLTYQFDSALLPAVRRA
# Summary of the method: as §1
# ELK3 = biological target: T6, ELK3 (Homo sapiens, UniProt P41970 1-407)
# T6 sequence: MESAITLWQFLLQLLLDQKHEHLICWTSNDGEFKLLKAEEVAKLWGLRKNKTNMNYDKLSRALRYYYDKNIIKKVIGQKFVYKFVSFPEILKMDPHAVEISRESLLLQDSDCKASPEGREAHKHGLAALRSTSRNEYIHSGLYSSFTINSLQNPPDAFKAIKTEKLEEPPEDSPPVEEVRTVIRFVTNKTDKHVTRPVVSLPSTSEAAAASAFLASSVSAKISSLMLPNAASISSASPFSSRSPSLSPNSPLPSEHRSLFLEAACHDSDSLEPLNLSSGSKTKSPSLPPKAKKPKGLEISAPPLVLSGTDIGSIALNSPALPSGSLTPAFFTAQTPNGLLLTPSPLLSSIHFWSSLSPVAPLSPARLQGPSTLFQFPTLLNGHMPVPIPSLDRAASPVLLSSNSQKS
# Summary of the method: as §1
# FEV = biological target: T7, FEV (Homo sapiens, UniProt Q99581 1-238)
# T7 sequence: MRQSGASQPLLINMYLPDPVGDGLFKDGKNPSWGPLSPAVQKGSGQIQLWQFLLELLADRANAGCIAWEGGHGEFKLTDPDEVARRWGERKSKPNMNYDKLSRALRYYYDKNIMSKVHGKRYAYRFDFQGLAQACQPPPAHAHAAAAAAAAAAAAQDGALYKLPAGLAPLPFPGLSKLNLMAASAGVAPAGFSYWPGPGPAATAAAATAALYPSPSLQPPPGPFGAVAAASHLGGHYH
# Summary of the method: as §1
# ETV5 = ETV5 (Homo sapiens, UniProt P41161 1-510)
# Sequence of ETV5 (P41161 whole entry): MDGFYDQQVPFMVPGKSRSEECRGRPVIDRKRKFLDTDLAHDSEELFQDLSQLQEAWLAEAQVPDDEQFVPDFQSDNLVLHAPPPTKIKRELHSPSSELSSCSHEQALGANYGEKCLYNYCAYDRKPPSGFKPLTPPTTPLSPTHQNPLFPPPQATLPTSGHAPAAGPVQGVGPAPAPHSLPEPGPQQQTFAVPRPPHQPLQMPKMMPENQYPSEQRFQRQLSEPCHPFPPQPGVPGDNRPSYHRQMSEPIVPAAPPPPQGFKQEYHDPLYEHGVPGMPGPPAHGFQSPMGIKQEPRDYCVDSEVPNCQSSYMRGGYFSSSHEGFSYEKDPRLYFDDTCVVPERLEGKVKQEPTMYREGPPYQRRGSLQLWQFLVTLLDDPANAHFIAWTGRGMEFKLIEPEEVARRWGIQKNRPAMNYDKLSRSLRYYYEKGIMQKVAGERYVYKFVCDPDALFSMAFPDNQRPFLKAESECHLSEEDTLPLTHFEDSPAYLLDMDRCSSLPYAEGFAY
# Summary of the method: as §1
# SPIC = biological target: T8, SPIC (Homo sapiens, UniProt Q8N5J4 1-248)
# T8 sequence: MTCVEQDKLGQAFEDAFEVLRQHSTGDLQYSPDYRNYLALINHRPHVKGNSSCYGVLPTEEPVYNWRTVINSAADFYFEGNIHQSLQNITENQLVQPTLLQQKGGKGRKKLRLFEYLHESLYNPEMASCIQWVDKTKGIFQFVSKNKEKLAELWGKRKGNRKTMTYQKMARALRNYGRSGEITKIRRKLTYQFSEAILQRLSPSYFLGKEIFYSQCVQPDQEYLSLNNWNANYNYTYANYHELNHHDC
# Summary of the method: as §1
# ELF4 = ELF4 (Homo sapiens, UniProt Q99607 1-663)
# Sequence of ELF4 (Q99607 whole entry): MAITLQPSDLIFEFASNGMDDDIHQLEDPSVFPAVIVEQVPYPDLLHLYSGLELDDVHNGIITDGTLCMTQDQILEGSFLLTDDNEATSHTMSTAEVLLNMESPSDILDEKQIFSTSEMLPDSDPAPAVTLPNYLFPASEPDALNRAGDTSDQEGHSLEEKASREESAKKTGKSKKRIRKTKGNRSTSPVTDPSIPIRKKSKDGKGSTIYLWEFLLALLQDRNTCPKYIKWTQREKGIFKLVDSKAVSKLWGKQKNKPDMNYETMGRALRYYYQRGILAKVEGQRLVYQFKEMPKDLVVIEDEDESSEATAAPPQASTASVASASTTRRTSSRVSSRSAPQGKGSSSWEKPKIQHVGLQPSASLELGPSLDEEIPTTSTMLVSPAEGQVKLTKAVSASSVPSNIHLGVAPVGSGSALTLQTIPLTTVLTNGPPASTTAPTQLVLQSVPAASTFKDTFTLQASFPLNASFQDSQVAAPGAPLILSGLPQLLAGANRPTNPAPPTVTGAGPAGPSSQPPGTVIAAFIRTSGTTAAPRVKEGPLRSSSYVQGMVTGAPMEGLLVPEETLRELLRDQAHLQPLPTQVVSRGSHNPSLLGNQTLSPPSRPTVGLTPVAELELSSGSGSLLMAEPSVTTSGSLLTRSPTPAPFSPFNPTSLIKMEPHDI
# Summary of the method: as §1
# ELK4 = biological target: T9, ELK4 (Homo sapiens, UniProt P28324-2 1-405)
# T9 sequence: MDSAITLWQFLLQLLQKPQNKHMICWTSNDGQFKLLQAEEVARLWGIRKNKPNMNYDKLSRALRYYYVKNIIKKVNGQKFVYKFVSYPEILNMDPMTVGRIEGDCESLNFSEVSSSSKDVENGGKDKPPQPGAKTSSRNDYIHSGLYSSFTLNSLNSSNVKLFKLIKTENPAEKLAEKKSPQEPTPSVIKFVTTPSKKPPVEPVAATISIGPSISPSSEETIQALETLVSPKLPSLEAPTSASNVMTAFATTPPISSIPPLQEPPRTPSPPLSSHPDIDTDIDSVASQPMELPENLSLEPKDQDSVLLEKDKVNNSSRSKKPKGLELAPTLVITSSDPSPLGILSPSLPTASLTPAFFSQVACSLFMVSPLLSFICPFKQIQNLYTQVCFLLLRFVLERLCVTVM
# Summary of the method: as §1
# ETV2 = biological target: T10, ETV2 (Homo sapiens, UniProt O00321 1-342)
# T10 sequence: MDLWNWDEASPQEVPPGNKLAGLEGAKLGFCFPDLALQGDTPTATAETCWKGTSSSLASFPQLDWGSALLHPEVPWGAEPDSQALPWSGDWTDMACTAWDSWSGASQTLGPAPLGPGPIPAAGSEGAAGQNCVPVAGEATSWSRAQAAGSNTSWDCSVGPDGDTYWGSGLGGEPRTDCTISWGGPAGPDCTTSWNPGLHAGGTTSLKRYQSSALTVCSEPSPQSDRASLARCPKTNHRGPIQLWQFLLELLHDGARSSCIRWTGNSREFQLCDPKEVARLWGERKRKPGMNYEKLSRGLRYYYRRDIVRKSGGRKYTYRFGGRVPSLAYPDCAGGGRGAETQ
# Summary of the method: as §1
# ETV1 = ETV1 (Homo sapiens, UniProt P50549 1-477)
# Sequence of ETV1 (P50549 whole entry): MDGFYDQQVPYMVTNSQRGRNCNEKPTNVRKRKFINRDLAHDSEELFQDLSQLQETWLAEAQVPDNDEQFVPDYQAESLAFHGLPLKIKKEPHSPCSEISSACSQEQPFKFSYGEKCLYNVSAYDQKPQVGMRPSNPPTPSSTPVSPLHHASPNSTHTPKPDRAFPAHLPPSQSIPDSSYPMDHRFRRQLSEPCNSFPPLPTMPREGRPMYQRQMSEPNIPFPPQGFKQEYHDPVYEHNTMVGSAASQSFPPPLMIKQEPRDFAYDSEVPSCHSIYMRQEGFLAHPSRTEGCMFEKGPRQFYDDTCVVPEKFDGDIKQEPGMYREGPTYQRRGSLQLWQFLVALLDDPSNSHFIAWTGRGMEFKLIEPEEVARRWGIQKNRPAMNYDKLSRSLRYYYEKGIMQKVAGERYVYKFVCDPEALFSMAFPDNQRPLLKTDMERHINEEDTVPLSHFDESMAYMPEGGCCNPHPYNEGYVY
# Summary of the method: as §1
Sequence,binding signal (FLI1),binding signal (ELK1),binding signal (GABPA),binding signal (ERG),binding signal (ELF1),binding signal (EHF),binding signal (SPI1),binding signal (SPIB),binding signal (ELK3),binding signal (FEV),binding signal (ETV5),binding signal (SPIC),binding signal (ELF4),binding signal (ELK4),binding signal (ETV2),binding signal (ETV1)
ACACTC,"1.04 fold enrichment (6-mer frequency, TF over GST control)","1.1 fold enrichment (6-mer frequency, TF over GST control)","1.15 fold enrichment (6-mer frequency, TF over GST control)","1.08 fold enrichment (6-mer frequency, TF over GST control)","1.12 fold enrichment (6-mer frequency, TF over GST control)","1.14 fold enrichment (6-mer frequency, TF over GST control)","1.09 fold enrichment (6-mer frequency, TF over GST control)","1.15 fold enrichment (6-mer frequency, TF over GST control)","1.19 fold enrichment (6-mer frequency, TF over GST control)","1.12 fold enrichment (6-mer frequency, TF over GST control)","1.04 fold enrichment (6-mer frequency, TF over GST control)","1.01 fold enrichment (6-mer frequency, TF over GST control)","1.14 fold enrichment (6-mer frequency, TF over GST control)","1.19 fold enrichment (6-mer frequency, TF over GST control)","1.11 fold enrichment (6-mer frequency, TF over GST control)","1.07 fold enrichment (6-mer frequency, TF over GST control)"
ATGTGT,"1.04 fold enrichment (6-mer frequency, TF over GST control)","1.11 fold enrichment (6-mer frequency, TF over GST control)","1.06 fold enrichment (6-mer frequency, TF over GST control)","1.03 fold enrichment (6-mer frequency, TF over GST control)","1.03 fold enrichment (6-mer frequency, TF over GST control)","1.08 fold enrichment (6-mer frequency, TF over GST control)","1.08 fold enrichment (6-mer frequency, TF over GST control)","1.11 fold enrichment (6-mer frequency, TF over GST control)","1.06 fold enrichment (6-mer frequency, TF over GST control)","1.02 fold enrichment (6-mer frequency, TF over GST control)","1.16 fold enrichment (6-mer frequency, TF over GST control)","1.17 fold enrichment (6-mer frequency, TF over GST control)","1.08 fold enrichment (6-mer frequency, TF over GST control)","1.05 fold enrichment (6-mer frequency, TF over GST control)","1.11 fold enrichment (6-mer frequency, TF over GST control)","1.18 fold enrichment (6-mer frequency, TF over GST control)"
GCACTG,"1.18 fold enrichment (6-mer frequency, TF over GST control)","1.12 fold enrichment (6-mer frequency, TF over GST control)","1.14 fold enrichment (6-mer frequency, TF over GST control)","1.07 fold enrichment (6-mer frequency, TF over GST control)","1.1 fold enrichment (6-mer frequency, TF over GST control)","1.12 fold enrichment (6-mer frequency, TF over GST control)","1.14 fold enrichment (6-mer frequency, TF over GST control)","1.05 fold enrichment (6-mer frequency, TF over GST control)","1.06 fold enrichment (6-mer frequency, TF over GST control)","1.12 fold enrichment (6-mer frequency, TF over GST control)","1.05 fold enrichment (6-mer frequency, TF over GST control)","1.08 fold enrichment (6-mer frequency, TF over GST control)","1.07 fold enrichment (6-mer frequency, TF over GST control)","1.03 fold enrichment (6-mer frequency, TF over GST control)","1.22 fold enrichment (6-mer frequency, TF over GST control)","1.08 fold enrichment (6-mer frequency, TF over GST control)"
TGGTCC,"1.25 fold enrichment (6-mer frequency, TF over GST control)","1.23 fold enrichment (6-mer frequency, TF over GST control)","1.18 fold enrichment (6-mer frequency, TF over GST control)","1.26 fold enrichment (6-mer frequency, TF over GST control)","1.35 fold enrichment (6-mer frequency, TF over GST control)","1.26 fold enrichment (6-mer frequency, TF over GST control)","1.18 fold enrichment (6-mer frequency, TF over GST control)","1.32 fold enrichment (6-mer frequency, TF over GST control)","1.15 fold enrichment (6-mer frequency, TF over GST control)","1.12 fold enrichment (6-mer frequency, TF over GST control)","1.23 fold enrichment (6-mer frequency, TF over GST control)","1.32 fold enrichment (6-mer frequency, TF over GST control)","1.22 fold enrichment (6-mer frequency, TF over GST control)","1.29 fold enrichment (6-mer frequency, TF over GST control)","1.23 fold enrichment (6-mer frequency, TF over GST control)","1.2 fold enrichment (6-mer frequency, TF over GST control)"
